Data: PubChem BioAssay (Tox21)
“And” between values parts separate entries of the source, which are not always exact repeats. Equal entries are not always repeated. Records with an inconclusive call do not appear. Where a call stands in place of a potency, no number is given. Unmarked numbers belong to inactive results. The source made the active and inactive calls. Calls follow the shape of the dose curve; as a rule, active = well fitted cell-killing curve with a large enough effect in the repeat runs; inconclusive = weak or mixed curves, or effect the other way; inactive = flat fitted curve, though single readings scatter.

How the values were obtained:
[1] = cAMP Responsive Elements (CRE) small molecule antagonists, cell-based qHTS assay: qHTS cell viability counter screen (AID 2060913); also: nearly all actives have a fitted effect of over 40% in size
How it was run: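 Viability of NKH477-stimulated (0.25 uM final) CRE-bla HEK293T cells is measured by CellTiter-Glo luminescence following 3 hrs compound exposure at 37 C.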

[2] = cAMP Responsive Elements (CRE) small molecule agonists, cell-based qHTS assay: qHTS cell viability counter screen (AID 2060914);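 also: viability read after 3 h of compound exposure; nearly all actives have a fitted effect of over 50% in size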
How it was run: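 CRE-bla HEK 293T cells, plated 18 h at 37 °C, were exposed to compounds for 3 h at 37 °C/5% CO2. Viability was then measured in the same wells by CellTiter-Glo luminescence after 30 min at room temperature.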
Potency is read from the fitted curve at half-maximal effect.

| Structure (SMILES) | Potency [1] | Potency [2] | viability change, negative = cytotoxic [1] | activity change, negative = cytotoxicity [2] |
| --- | --- | --- | --- | --- |
| CC(CN1CC(=O)NC(=O)C1)N1CC(=O)NC(=O)C1 (stereo not given) | inactive | inactive |  |  |
| CC1CCc2nccnc21 (stereo not given) | inactive | inactive |  |  |
| CCN(CC)CCNC(=O)c1c(C)[nH]c(/C=C2\C(=O)Nc3ccc(F)cc32)c1C | inactive | inactive |  |  |
| CCOC(=O)C1=NN(c2ccc(Cl)cc2Cl)C(C)(C(=O)OCC)C1 (stereo not given) | inactive | inactive |  |  |
| CC(=O)OCC(=O)Nc1cc(C#N)cc(NC(=O)COC(C)=O)c1Cl | inactive | inactive |  |  |
| COc1ccc(CN(CCN(C)C)c2ccccn2)cc1 | inactive | inactive |  |  |
| CCCc1ccc(OC)cc1 | inactive | inactive |  |  |
| N#Cc1ccccc1O | inactive | inactive |  |  |
| CC(C)n1c(/C=C/[C@@H](O)C[C@@H](O)CC(=O)O)c(-c2ccc(F)cc2)c2ccccc21 | inactive | inactive |  |  |
| COC(=O)Nc1nc2ccc(C(=O)C3CC3)cc2[nH]1 | inactive | inactive |  |  |
| CCCC(C(=O)OCCN(CC)CC)(c1ccccc1)c1ccccc1 | inactive | inactive |  |  |
| CO[Si](CCCS)(OC)OC | inactive | inactive |  |  |
| [O]=[Zr] | inactive | inactive |  |  |
| CC(=O)Oc1ccccc1C(=O)O | inactive | inactive |  |  |
| CC1=C2[C@H](/C=C(\C)C(=O)O)CC[C@@H](C)[C@H]2CC1 | inactive | inactive |  |  |
| OC[C@H]1O[C@@H]2O[C@H]3[C@H](O)[C@@H](O)[C@@H](O[C@H]4[C@H](O)[C@@H](O)[C@@H](O[C@H]5[C@H](O)[C@@H](O)[C@@H](O[C@H]6[C@H](O)[C@@H](O)[C@@H](O[C@H]7[C@H](O)[C@@H](O)[C@@H](O[C@H]8[C@H](O)[C@@H](O)[C@@H](O[C@H]1[C@H](O)[C@H]2O)O[C@@H]8CO)O[C@@H]7CO)O[C@@H]6CO)O[C@@H]5CO)O[C@@H]4CO)O[C@@H]3CO | inactive | inactive |  |  |
| CN(C)CCOC(=O)C(c1ccccc1)C1(O)CCCC1 (stereo not given) | inactive | inactive |  |  |
| CCCCCCC[N+](CC)(CC)CCCCc1ccc(Cl)cc1 | inactive | inactive |  |  |
| CCCCCOc1ccc(C2SC(=O)NC2=O)cc1OCC (stereo not given) | inactive | inactive |  |  |
| CCCCCCCCCCCCN(CCO)CCO | 60.9 µM (active) | 60.9 µM (active) |  |  |
| NC(N)=NS(=O)(=O)c1ccc(N)cc1 | inactive | inactive |  |  |
| CC(=O)OCCC(C)C | inactive | inactive |  |  |

| Structure (SMILES) | Potency [1] | Potency [2] | viability change, negative = cytotoxic [1] | activity change, negative = cytotoxicity [2] |
| --- | --- | --- | --- | --- |
| Cc1ccc(C)c(OCCCC(C)(C)C(=O)O)c1 | inactive | inactive |  |  |
| CC(C)=CCl | inactive | inactive |  |  |
| C=CCOCC(CO)(COCC=C)COCC=C | inactive | inactive |  |  |
| CN1Cc2cc(C(=O)N3CCC(C4CCNCC4)CC3)ccc2NC(CC(=O)O)C1=O (stereo not given) | inactive | inactive |  |  |
| C/C(=C\C(C)CC(C)CC(C)C)C1CC(=O)OC1=O (stereo not given) | inactive | inactive |  |  |
| CN(C)CCC(c1ccc(Cl)cc1)c1ccccn1 (stereo not given) | inactive | inactive |  |  |
| CC(C)=CC(C)(C)C | inactive | inactive |  |  |
| N[C@@H](CS)C(=O)O | inactive | inactive |  |  |
| CCCCOC(=O)c1ccc(N)cc1 | inactive | inactive |  |  |
| CCCCOC(=O)[C@H](C)O | inactive | inactive |  |  |
| CC1(C)CC(OC(=O)CCCCCCCCC(=O)OC2CC(C)(C)NC(C)(C)C2)CC(C)(C)N1 |  |  | -1.62% [at 18.9 µM] | 1.68% [at 18.9 µM] |
| O=C1CCCCCCCCCCCCCC1 | inactive | inactive |  |  |
| CC(O)CNCC(C)O (stereo not given) | inactive | inactive |  |  |
| CC(=O)CC(N)=O | inactive | inactive |  |  |
| c1ccc2cnccc2c1 | inactive | inactive |  |  |
| CCCCCCCCCCCCCCCCCl |  |  | 3.61% [at 18.9 µM] | -18.4% [at 18.9 µM] |
| N#C[C@@H]1C[C@@H]2C[C@@H]2N1C(=O)[C@@H](N)C12CC3CC(CC(O)(C3)C1)C2 | inactive | inactive |  |  |
| C[C@](N)(Cc1ccc(O)cc1)C(=O)O |  |  | -1.28% [at 8.39 µM] | -8.98% [at 8.39 µM] |
| CCCCCCCCCOS(=O)(=O)O | inactive | inactive |  |  |
| O=CCCCC=O | inactive | inactive |  |  |
| C/C(=C(/OCCOc1ccc(Cl)cc1)c1ccc(Cl)cc1Cl)n1ccnc1 | inactive | inactive |  |  |
| CCCCC1=NC2(CCCC2)C(=O)N1Cc1ccc(-c2ccccc2-c2nn[nH]n2)cc1 | inactive | inactive |  |  |

| Structure (SMILES) | Potency [1] | Potency [2] | viability change, negative = cytotoxic [1] | activity change, negative = cytotoxicity [2] |
| --- | --- | --- | --- | --- |
| C=CC[N+](C)(C)CC=C | inactive | inactive |  |  |
| CO[Si](CCCNCCN)(OC)OC | inactive | inactive |  |  |
| O=[N+]([O-])c1nccn1CO[C@@H](CO)[C@H](O)CO | inactive | inactive |  |  |
| CN1CCN(C)CC1 | inactive | inactive |  |  |
| COc1cc(C=O)ccc1OC(=O)C(C)C | inactive | inactive |  |  |
| O=C(O)C1=NN(c2ccc(S(=O)(=O)O)cc2)C(=O)C1 | inactive | inactive |  |  |
| C=CC(=O)OCCOC(=O)C=C | inactive | inactive |  |  |
| Cc1cc(C2CCCCC2)n(O)c(=O)c1 | inactive | inactive |  |  |
| CC1=C(C)S(=O)(=O)CCS1(=O)=O | inactive | inactive |  |  |
| CCC(C)(C)C(=O)O | inactive | inactive |  |  |
| NC(Cc1ccc(Cl)cc1)C(=O)O (stereo not given) |  |  | 9.93% [at 0.349 µM] | -0.576% [at 0.349 µM] |
| CC(C)COC(=O)COc1cc(Cl)c(Cl)cc1Cl | inactive | inactive |  |  |
| Cc1ccc(Nc2nccc(N(C)c3ccc4c(C)n(C)nc4c3)n2)cc1S(N)(=O)=O | inactive | inactive |  |  |
| Cc1ccncc1 | inactive | inactive |  |  |
| N[C@@H](Cc1cc(I)c(Oc2cc(I)c(O)c(I)c2)c(I)c1)C(=O)O | inactive | inactive |  |  |
| CCn1c2ccccc2c2cc(N)ccc21 | inactive | inactive |  |  |
| O=C(Nc1ccccc1SSc1ccccc1NC(=O)c1ccccc1)c1ccccc1 | inactive | inactive |  |  |
| C=Cc1cccc(C)c1 | inactive | inactive |  |  |
| CCCCC=O | inactive | inactive |  |  |
| OCCC(F)(F)C(F)(F)C(F)(F)C(F)(F)C(F)(F)C(F)(F)F | inactive | inactive |  |  |
| O=C(O)Cc1c(Cl)ccc(Cl)c1Cl | inactive | inactive |  |  |
| C=CC(C)(CCC=C(C)C)OC(=O)C(C)C (stereo not given) | inactive | inactive |  |  |

| Structure (SMILES) | Potency [1] | Potency [2] | viability change, negative = cytotoxic [1] | activity change, negative = cytotoxicity [2] |
| --- | --- | --- | --- | --- |
| Brc1c2ccccc2cc2ccccc12 | inactive | inactive |  |  |
| CC1(C)C(=O)N(Cl)C(=O)N1Br | inactive | inactive |  |  |
| CCc1cc2cc(OC)c(OC)cc2c(Cc2ccccc2)n1 | inactive | inactive |  |  |
| [O-][N+](=Nc1ccccc1)c1ccccc1 | inactive | inactive |  |  |
| CC(N)C(=O)OC(C)(C)Cc1ccc(Cl)cc1 (stereo not given) | inactive | inactive |  |  |
| CC(C)(CC(=O)O)C(=O)O | inactive | inactive |  |  |
| CCCCCCOC(=O)c1ccccc1O | inactive | inactive |  |  |
| CCCCCCC(O)CCCCCCCCCCC(=O)O (stereo not given) | inactive | inactive |  |  |
| O=c1[nH]cnc2[nH]ncc12 | inactive | inactive |  |  |
| O=C(O)c1c(Cl)cccc1Cl | inactive | inactive |  |  |
| CC(C)NCC(O)c1ccc(NS(C)(=O)=O)cc1 (stereo not given) | inactive | inactive |  |  |
| O=c1cccc[nH]1 | inactive | inactive |  |  |
| CN(C)[C@@H]1C(=O)C(C(N)=O)=C(O)[C@@]2(O)C(=O)C3=C(O)c4c(O)ccc(Cl)c4[C@@H](O)[C@H]3C[C@@H]12 | inactive | inactive |  |  |
| CCCCCCCC/C=C\CCCCCCCC(=O)O | inactive | inactive |  |  |
| C[Si](C)(C)N[Si](C)(C)C | inactive | inactive |  |  |
| CC(C)Cc1ccc(C(C)C(=O)OCc2ccccn2)cc1 (stereo not given) | inactive | inactive |  |  |
| CCCCCC/C=C/CCCCCCCC(=O)O | inactive | inactive |  |  |
| CC(=O)OCCC1CCCCC1 | inactive | inactive |  |  |
| CC(C)c1ccc2ncccc2c1 | inactive | inactive |  |  |
| CC(C)(CO)[C@@H](O)C(=O)NCCCO | inactive | inactive |  |  |
| CC(C)(C)c1ccc(C(O)CCCN2CCC(C(O)(c3ccccc3)c3ccccc3)CC2)cc1 (stereo not given) | inactive | inactive |  |  |
| CCCCC(CC)CCC(CC(C)C)OS(=O)(=O)O (stereo not given) | inactive | inactive |  |  |

| Structure (SMILES) | Potency [1] | Potency [2] | viability change, negative = cytotoxic [1] | activity change, negative = cytotoxicity [2] |
| --- | --- | --- | --- | --- |
| COc1cc(NCc2ccc3nc(N)nc(N)c3c2C)cc(OC)c1OC | inactive | inactive |  |  |
| CC(=O)OC(C)(C)C | inactive | inactive |  |  |
| C/C(Cl)=C/CCl | inactive | inactive |  |  |
| OCc1cc(C(O)CNCCCCCCOCCCCc2ccccc2)ccc1O (stereo not given) | inactive | inactive |  |  |
| CC(C)c1cc(C(C)C)cc(C(C)C)c1 | inactive | inactive |  |  |
| O=C(c1ccccc1)c1ccc(O)c(O)c1O | inactive | inactive |  |  |
| CCC(=O)OC(C)(C)C1CC=C(C)CC1 (stereo not given) | inactive | inactive |  |  |
| CCCCC(CC)COP(=O)(OCC(CC)CCCC)OCC(CC)CCCC (stereo not given) | inactive | inactive |  |  |
| CN1CCC(=C2c3ccccc3Sc3ccccc32)CC1 | inactive | inactive |  |  |
| CCCCCCCCCCCCCC(=O)OCC(O)CO (stereo not given) | inactive | inactive |  |  |
| ClCCl | inactive | inactive |  |  |
| CCCCNCC | inactive | inactive |  |  |
| CCCCCCCCCCCCCCCC[N+](C)(C)CC | 57.1 µM (active) and 26.6 µM (active) | 54.6 µM (active) and 26.6 µM (active) |  |  |
| CCOc1ccc(N=Nc2ccc(/C=C/c3ccc(N=Nc4ccc(OCC)cc4)cc3S(=O)(=O)O)c(S(=O)(=O)O)c2)cc1 | inactive | inactive |  |  |
| CCCCCC1CCC(=O)O1 (stereo not given) | inactive | inactive |  |  |
| C=C(C)CCO | inactive | inactive |  |  |
| C=CC(=O)CCCCC | inactive | inactive |  |  |
| O=c1[nH]c2ccc(S(=O)CCN3CCC(Cc4ccc(F)cc4)CC3)cc2o1 (stereo not given) | inactive | inactive |  |  |
| CCN(Cc1cccnc1)C(=O)c1cccc(Cl)c1[C@]1(C)C(=O)N(Cc2ccc(OC)cc2OC)c2ccc(Cl)cc21 | inactive | inactive |  |  |
| CCC1=C(C)CN(C(=O)NCCc2ccc(S(=O)(=O)NC(=O)NC3CCC(C)CC3)cc2)C1=O (stereo not given) | inactive | inactive |  |  |
| O=[N+]([O-])c1ccccc1C(F)(F)F | inactive | inactive |  |  |
| O=C(O)C[C@H](O)C[C@H](O)/C=C/c1c(C2CC2)nc2ccccc2c1-c1ccc(F)cc1 |  |  | 5.03% [at 18.9 µM] | 17.9% [at 18.9 µM] |
